# Source: PubChem
# Anaer choline gr: inhibitors of anaerobic choline-dependent gram-negative bacterial growth; Gram-negative bacterium anaerobic choline minimal medium, absorbance growth; active compounds read low; AID 1963822; hit rate 0.2% among 55,000; calls only; call rule not given here
# Active calls of the source: *; i = inactive; + = active, no number; ! = not active in a repeat. Many of the other results were omitted from the sample, so hits are more common in it than they were.
SMILES,Anaer choline gr
CN1CCc2c(sc(NC(=O)CN3C(=O)c4ccccc4C3=O)c2-c2nc3ccccc3s2)C1,i
Cc1sc2cc(C(=O)N3CCC(N4CCCCC4)CC3)[nH]c2c1CN1CCCCC1,+
COc1ccc(OC)c2sc(N3CCN(C(=O)C4=COCCO4)CC3)nc12,i
COC(=O)c1ccccc1NC(=O)Cn1c(=O)c(CNc2ccccc2)cc2ccc(OC)cc21,i
Cc1ccccc1-c1noc(N2CCC(C(=O)NCc3ccc4c(c3)OCO4)CC2)n1,i
Cc1cc(C)c(S(=O)(=O)Nc2cccc(C(=O)N3CCCC(C(=O)NC4CC4)C3)c2)c(C)c1 (stereo unspecified),i
CCc1onc(C)c1C1CCCN1C(=O)c1cc(C2CC2)on1 (stereo unspecified),i
Cc1ccc2[nH]c3c(c(=O)c2c1)CN(Cc1ccccc1F)CC3,i
Cc1ccc(-c2nc3ccccc3c3nnc(SC(C)C(=O)NCC4CCCO4)n23)cc1 (stereo unspecified),i
OCC1O[C@H]([S-])[C@@H](O)C(O)[C@@H]1O.[Au+] (stereo partly specified),+
CCCCC/C=C\C/C=C\C/C=C\CCCCC(=O)O,+
Cc1cc(N2CCC(C)CC2)nc2ccc(NC(=O)CCC(=O)N3CCCCC3C)cc12 (stereo unspecified),i
CCc1cc(=O)oc2cc(C)c3c(c12)OC(c1ccc(OC)c(O)c1)CC3=O (stereo unspecified),i
COc1cccc(NC(=O)c2ccc(Oc3ccnc(-c4cccc(C)c4)n3)cc2)c1,i
CCC(Sc1nc2ncccc2[nH]1)C(=O)Nc1ccc(Br)cc1 (stereo unspecified),i
CCN1CCN(C(=O)[C@@H]2CCCN2C(C)=O)CC1,i
CCOC(=O)c1ccccc1NC(=O)Cn1c(=O)c(CNc2ccc(C)cc2)cc2ccc(OC)cc21,i
CCc1ccc(NC(=O)Nc2c(-c3ccccc3)[nH]c3ccccc23)cc1,+
O=C(COc1ccc(-c2cnc3ccccc3n2)cc1)Nc1cc(F)ccc1F,i
COc1cccc(N2CCN(c3ccnc(SCC(=O)Nc4cc(C)cc(C)c4)n3)CC2)c1,i
CN1C(C(=O)NCc2ccc3c(c2)OCO3)=C(c2ccccc2)c2cc(Cl)ccc2S1(=O)=O,i
Cc1ccc(NC(=O)c2ccc(=O)n(CC(=O)NCC3CCCO3)n2)cc1 (stereo unspecified),i
COc1ccc(C(=O)Nc2sc3c(c2-c2nc4ccccc4s2)CCN(C(C)C)C3)cc1OC,+
Cc1noc(C(=O)N2CCCCC2)c1Cl,i
Nc1nc(Cl)nc2c1ncn2[C@H]1C[C@H](O)[C@@H](CO)O1,i
SMILES,Anaer choline gr
CCc1nc2cc(-c3noc(-c4ccc5c(c4)OCO5)n3)ccc2o1,i
Cc1[nH]c(C)c(S(=O)(=O)N2CCC(C(=O)N3CCN(C4CCCCC4)CC3)CC2)c1C(=O)N1CCCCC1,i
O=C(CSc1nnc(-c2cc3ccccc3[nH]2)o1)Nc1ccc2c(c1)OCO2,i
CCc1cc(Cl)c(OC)c(C(=O)NC[C@@H]2CCCN2CC)c1O,+!
Nc1c(-c2nc(-c3ccc(F)cc3)no2)nnn1-c1ccccc1Cl,i
CCCN1CCN(c2ccc(NC(=O)c3ccccc3Cl)c(C(=O)O)c2)CC1,i
CC(C)OC(=O)CCCC=CCC1C(O)CC(O)C1CCC(O)CCc1ccccc1 (stereo unspecified),i
CCOc1ccccc1NS(=O)(=O)c1cc2c(cc1Cl)NC(=O)CO2,i
O=C(CSc1nnc(-c2ccncc2)o1)Nc1ccc2c(c1)OCO2,+
Cc1ccc(NC(=O)c2nnc(C(=O)NCc3c(C)nn(C)c3C)s2)cc1,i
COc1cc(CC2C(=O)Nc3ccccc32)cc(Cl)c1OC (stereo unspecified),i
CCN(CC)CCOc1ccc(Cc2ccccc2)cc1,i
Cc1nc(Nc2cccc(F)c2)c2c(C)noc2n1,i
Cn1c(=O)n(CCC(=O)N2CCCC2)c(=O)c2cc(S(=O)(=O)NCc3cccnc3)ccc21,i
O=C(c1cnccn1)N1CCC(Oc2cc(N3CCCC3)ncn2)C1 (stereo unspecified),i
CC/C=C\C/C=C\C/C=C\C/C=C\C/C=C\CCCC(=O)O,+
COc1ccc(C2NCCc3c2[nH]c2ccccc32)cc1O (stereo unspecified),i
COC(=O)c1ccccc1NC(=O)c1ccc2c(c1)CCCN2S(C)(=O)=O,i
O=c1onc2n1-c1cc(Br)ccc1OC2,+
CCn1c(=O)c(N2CCCC(C(=O)NCc3ccccc3Cl)C2)nc2ccccc21 (stereo unspecified),i
O=C(Nc1nc2ccccc2s1)c1ccc(S(=O)(=O)N2CCc3ccccc3C2)cc1,i
COc1ccc(-c2nn3c(CSc4ccccc4)nnc3s2)cc1,i
Cc1cc(C)cc(NC(=O)Nc2cc3c(cc2N2CCCC2)n(C)c(=O)n3C)c1,i
CCOc1ccc(NC(=O)C(C)Sc2nc3c(c(=O)[nH]2)CCCC3)cc1 (stereo unspecified),i
